# Data from PubChem BioAssay.
# Target: Epidermal growth factor receptor (Homo sapiens) (UniProt P00533)
# Assay: EGFR binders on small-molecule microarrays, primary screen, biochemical, small-molecule microarray, 635 nm fluorescence (AID 1104);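 further: score merges 667 nm emission intensity with spot signal to noise over triplicate slides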
# Conditions: EGFR binding, higher = more signal
# Sequence of Epidermal growth factor receptor (Homo sapiens) (P00533 whole entry, looked up): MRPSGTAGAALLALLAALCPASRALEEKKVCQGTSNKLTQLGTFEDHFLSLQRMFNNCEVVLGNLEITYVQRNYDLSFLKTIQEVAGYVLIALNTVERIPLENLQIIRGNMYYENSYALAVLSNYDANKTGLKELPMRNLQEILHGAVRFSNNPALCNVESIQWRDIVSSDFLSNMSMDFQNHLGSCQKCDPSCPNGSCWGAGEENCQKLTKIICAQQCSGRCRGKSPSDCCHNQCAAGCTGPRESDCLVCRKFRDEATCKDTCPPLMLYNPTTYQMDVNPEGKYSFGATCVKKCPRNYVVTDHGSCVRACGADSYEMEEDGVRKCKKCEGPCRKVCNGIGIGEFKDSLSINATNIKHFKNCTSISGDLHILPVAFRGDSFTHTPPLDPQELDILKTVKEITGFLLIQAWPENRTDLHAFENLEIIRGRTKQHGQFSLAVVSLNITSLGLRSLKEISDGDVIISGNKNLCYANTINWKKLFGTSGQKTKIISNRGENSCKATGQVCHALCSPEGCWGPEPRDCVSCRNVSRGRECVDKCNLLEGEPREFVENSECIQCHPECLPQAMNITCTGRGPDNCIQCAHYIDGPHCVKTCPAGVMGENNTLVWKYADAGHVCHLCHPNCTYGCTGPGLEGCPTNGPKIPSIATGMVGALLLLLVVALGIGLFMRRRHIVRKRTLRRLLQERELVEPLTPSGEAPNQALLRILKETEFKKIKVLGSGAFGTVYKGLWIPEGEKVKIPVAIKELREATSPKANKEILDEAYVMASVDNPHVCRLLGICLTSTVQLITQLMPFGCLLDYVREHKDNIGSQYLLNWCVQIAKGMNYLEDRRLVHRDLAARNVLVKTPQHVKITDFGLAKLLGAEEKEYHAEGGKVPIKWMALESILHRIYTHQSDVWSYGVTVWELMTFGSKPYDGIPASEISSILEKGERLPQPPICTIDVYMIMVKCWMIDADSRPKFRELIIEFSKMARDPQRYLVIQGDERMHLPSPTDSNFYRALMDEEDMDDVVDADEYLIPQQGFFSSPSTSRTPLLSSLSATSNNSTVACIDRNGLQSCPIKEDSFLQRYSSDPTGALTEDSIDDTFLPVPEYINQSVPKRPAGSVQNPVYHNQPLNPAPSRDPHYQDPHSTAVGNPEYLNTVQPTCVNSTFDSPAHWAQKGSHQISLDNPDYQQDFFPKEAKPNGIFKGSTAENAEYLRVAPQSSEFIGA
row,Structure (SMILES),composite z-score
1,O=C1O[C@@H](c2ccccc2)[C@@H](c2ccccc2)N2[C@@H](c3ccc(O)cc3)[C@]3(C(=O)Nc4ccccc43)[C@@H](C(=O)Nc3nc4ccccc4s3)[C@H]12,-0.104
2,C=C(COC)/C(=C/C[C@@H](OC(=O)c1ccncc1)c1cccc(OCCO)c1)c1cnc2ccccc2c1,1.65
3,O=C1O[C@@H](c2ccccc2)[C@@H](c2ccccc2)N2[C@@H](c3ccccc3OCCO)[C@]3(C(=O)Nc4ccc(C#CCCO)cc43)[C@@H](C(=O)N3CCN(c4ncccn4)CC3)[C@H]12,-0.022
4,COC(=O)C[C@H]1O[C@]2(C(=O)N(C)c3ccccc32)[C@@H](C)[C@@H]1[Si](C)(C)c1ccc(C)cc1,0.41
5,Cc1ccc(C(C)CC(O)C2C=CC3C(=O)N(c4ccccc4)C(=O)C3N2Nc2ccc(C(C)C)cc2)o1 (stereo not drawn),0.17
6,C[n+]1ccc(CCCO)cc1,-0.455
7,C=C(COC)/C(=C/C[C@@H](OC(=O)c1ccncc1)c1ccc(CO)o1)c1cnc2ccccc2c1,1.59
8,CCOC(=O)[C@H]1C/C=C/C[C@H](C(=O)OCC)C(=O)O[C@H]2[C@@H](OC)O[C@H](CO)[C@@H](OC(=O)CCc3ccccc3)[C@@H]2OC1=O,-0.741
9,CCCCC(=C=CC[C@@H](O)c1ccc(OCCO)cc1)C[C@@H](O)COCc1ccccc1,-0.3
10,CCCc1cccc(=O)o1,-0.21
11,COCC(=C=CC[C@H](O)c1ccc(OCCO)cc1)C[C@H](O)COCc1ccccc1,0.291
12,O=C(NC1CC1)[C@@H]1c2ccccc2C(=O)N(Cc2ccccc2)[C@H]1c1ccc(CO)cc1,-0.375
13,COCCOC(=O)N1C(=O)[C@@]2(c3cc(C#CC4=CCCCC4)ccc31)[C@H](C(=O)N1CCN(c3ncccn3)CC1)[C@H]1C(=O)O[C@H](c3ccccc3)[C@H](c3ccccc3)N1[C@@H]2c1ccc(O)cc1,0.466
14,O=C1C2C=CC(C(O)c3cc(C(F)(F)F)cc(C(F)(F)F)c3)N(Nc3ccc([N+](=O)[O-])cc3)C2C(=O)N1c1ccccc1 (stereo not drawn),0.437
15,C=CCOC(=O)[C@@H]1[C@H]2C(=O)O[C@H](c3ccccc3)[C@H](c3ccccc3)N2[C@H](c2ccc(OCCOC(=O)[C@H]3C[C@H]4C(=O)N[C@@H](CCCCNC(C)=O)C(=O)N4[C@H]3c3cccc(OCCO)c3)cc2)[C@@]12C(=O)Nc1ccc(I)cc12,0.771
16,COC(=O)[C@@]1(Cc2ccccc2)[C@H]2c3cc(C(=O)N4CCCC4)n(C[C@H](O)CO)c3C[C@H]2CN1C(=O)c1ccccc1,-0.455
17,COCCCNC(=O)[C@]1(CCC(=O)OC(C)(C)C)N=C(c2ccc(OCCCO)cc2)O[C@@H]1c1ccccc1,-0.301
18,COCCOC(=O)N1C(=O)[C@@]2(c3cc(C#CC4=CCCCC4)ccc31)[C@H](c1ccccc1OCCO)N1[C@H](c3ccccc3)[C@H](c3ccccc3)OC(=O)[C@H]1[C@@H]2C(=O)N1CCc2cc(OC)c(OC)cc2C1,0.733
19,CC(C)(C)OC(=O)CC[C@]1(C(=O)N2CCOCC2)N=C(c2ccc(OCCCO)cc2)O[C@H]1c1ccccc1,-0.433
20,COCCOC(=O)N1C(=O)[C@@]2(c3cc(C#CC4=CCCCC4)ccc31)[C@H](c1ccc(O)cc1)N1[C@H](c3ccccc3)[C@H](c3ccccc3)OC(=O)[C@H]1[C@@H]2C(=O)Nc1nc2ccccc2s1,0.383
21,CC1CC/C=C\[C@H]2OC34C=CCN(c5ccc6ccccc6c5)C(=O)[C@H]3N(C(CO)C(C)C)C(=O)[C@@H]4C2C(=O)O1 (stereo partly drawn),-0.56
22,CC(C)CNC(=O)[C@@H]1c2ccccc2C(=O)N(Cc2cc(F)cc(C(F)(F)F)c2)[C@H]1c1ccc(CO)cc1,-0.315
23,C=C[C@H](COC(C)=O)NS(=O)(=O)c1ccc(Br)cc1,0.141
24,CC(C)CN1C(=O)[C@@]2(Cc3ccccc31)c1ccccc1C(=O)N(Cc1ccccc1C(F)(F)F)[C@H]2c1ccc(CO)cc1,-0.478
25,O=C(CS)NCCCCCCNC(=O)[C@H]1C[C@H]2C(=O)N[C@@H](Cc3ccccc3)C(=O)N2[C@H]1c1cccc(OCCO)c1,1.39
26,CCOC(=CC(=O)OC)CC(O)c1cccc(Cl)c1 (stereo not drawn),-0.779
27,O=C1C[C@]2(c3ccc([N+](=O)[O-])cc3)C(=O)N(Cc3ccccc3)c3cc(CO)ccc3[C@H]2N1CC12CC3CC(CC(C3)C1)C2,-0.478
28,C=CCN1C(=O)[C@@]2(O[C@@H](CCO)[C@H]([Si](C)(C)c3ccc(OC)cc3)[C@H]2C)c2cc(N3C(=O)c4ccccc4Oc4ccccc43)ccc21,-0.262
